Data published in the supplement of paper PMC7411054.
Where a name gives a salt, the structure may show the parent alone.

Key:
Conditions in all cases: treatment time: 24 h
HepG2-CANX-COX4 [1] = assay: lowest phenotypically active concentration; higher = less potent
How it was run: (§1)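 Fifteen gene-edited A549, HepG2 and WPMY1 reporter lines (BFP segmentation plus GFP and RFP/FusionRed markers) were treated at 0.3, 1, 3 or 9 µM for 24 h, four wells each, then imaged live. Live-cell features per well were normalised to DMSO control wells. Deviation required ≥3 of 4 wells beyond the 95th percentile of DMSO Euclidean distances, and reproducibility required median replicate Pearson correlation above the 95th percentile of non-replicates. Phenotypic activity needed both criteria.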

A549-ACTB-RAB5A = assay: phenotypically active (imaging signature differs from DMSO and reproducible) at any of 0.3-9 uM (binary (1 = active, 0 = inactive)); higher = active
How it was run: as §1

A549-CANX-COX4 = assay: as above
How it was run: as §1

A549-GM130-SQSTM1 = assay: as above
How it was run: as §1

A549-TP53BP1-CLTA = assay: as above
How it was run: as §1

A549-TUBA1B-RELA = assay: as above
How it was run: as §1

HepG2-ACTB-RAB5A [2] = assay: as above
How it was run: as §1

HepG2-CANX-COX4 [3] = assay: as above
How it was run: as §1

HepG2-GM130-SQSTM1 [4] = assay: as above
How it was run: as §1

HepG2-TP53BP1-CLTA = assay: as above
How it was run: as §1

HepG2-TUBA1B-RELA = assay: as above
How it was run: as §1

WPMY1-ACTB-RAB5A = assay: as above
How it was run: as §1

WPMY1-CANX-COX4 = assay: as above
How it was run: as §1

WPMY1-GM130-SQSTM1 [5] = assay: as above
How it was run: as §1

WPMY1-TP53BP1-CLTA [6] = assay: as above
How it was run: as §1

WPMY1-TUBA1B-RELA = assay: as above
How it was run: as §1

WPMY1-GM130-SQSTM1 [7] = assay: lowest phenotypically active concentration; higher = less potent
How it was run: as §1

HepG2-ACTB-RAB5A [8] = assay: as above
How it was run: as §1

HepG2-GM130-SQSTM1 [9] = assay: as above
How it was run: as §1

WPMY1-TP53BP1-CLTA [10] = assay: as above
How it was run: as §1

| SMILES | lowest phenotypically active concentration (HepG2-CANX-COX4 [1]) | phenotypically active (A549-ACTB-RAB5A) | phenotypically active (A549-CANX-COX4) | phenotypically active (A549-GM130-SQSTM1) | phenotypically active (A549-TP53BP1-CLTA) | phenotypically active (A549-TUBA1B-RELA) | phenotypically active (HepG2-ACTB-RAB5A [2]) | phenotypically active (HepG2-CANX-COX4 [3]) | phenotypically active (HepG2-GM130-SQSTM1 [4]) | phenotypically active (HepG2-TP53BP1-CLTA) | phenotypically active (HepG2-TUBA1B-RELA) | phenotypically active (WPMY1-ACTB-RAB5A) | phenotypically active (WPMY1-CANX-COX4) | phenotypically active (WPMY1-GM130-SQSTM1 [5]) | phenotypically active (WPMY1-TP53BP1-CLTA [6]) | phenotypically active (WPMY1-TUBA1B-RELA) | lowest phenotypically active concentration (WPMY1-GM130-SQSTM1 [7]) | lowest phenotypically active concentration (HepG2-ACTB-RAB5A [8]) | lowest phenotypically active concentration (HepG2-GM130-SQSTM1 [9]) | lowest phenotypically active concentration (WPMY1-TP53BP1-CLTA [10]) |
| --- | --- | --- | --- | --- | --- | --- | --- | --- | --- | --- | --- | --- | --- | --- | --- | --- | --- | --- | --- | --- |
| CCN(CC)CCN1C(=O)CN=C(c2ccccc2F)c2cc(Cl)ccc21 [flurazepam] | 1 µM | 0 (inactive) | 0 (inactive) | 0 (inactive) | 0 (inactive) | 0 (inactive) | 0 (inactive) | 1 (active) | 0 (inactive) | 0 (inactive) | 0 (inactive) | 0 (inactive) | 0 (inactive) | 0 (inactive) | 0 (inactive) | 0 (inactive) | – | – | – | – |
| CN1C[C@H](CO)C=C2c3cccc4[nH]cc(c34)C[C@H]21 [Lysergol] | – | 0 (inactive) | 0 (inactive) | 0 (inactive) | 0 (inactive) | 0 (inactive) | 0 (inactive) | 0 (inactive) | 0 (inactive) | 0 (inactive) | 0 (inactive) | 0 (inactive) | 0 (inactive) | 1 (active) | 0 (inactive) | 0 (inactive) | 9 µM | – | – | – |
| CC(C)C[C@H]1C(=O)N2CCC[C@H]2[C@]2(O)O[C@](NC(=O)[C@@H]3C=C4c5cccc6[nH]c(Br)c(c56)C[C@H]4N(C)C3)(C(C)C)C(=O)N12 [bromocriptine] | 9 µM | – | 0 (inactive) | – | 1 (active) | – | 1 (active) | 1 (active) | 1 (active) | 1 (active) | 1 (active) | 0 (inactive) | 0 (inactive) | 1 (active) | 1 (active) | 0 (inactive) | 9 µM | 9 µM | 9 µM | 9 µM |
| CCC(=O)O[C@](Cc1ccccc1)(c1ccccc1)[C@H](C)CN(C)C [propoxyphene] | – | – | 0 (inactive) | – | 0 (inactive) | – | 0 (inactive) | 0 (inactive) | 0 (inactive) | 0 (inactive) | 0 (inactive) | 0 (inactive) | 0 (inactive) | 0 (inactive) | 0 (inactive) | 0 (inactive) | – | – | – | – |
| CC(C)c1cccc(C(C)C)c1O [propofol] | – | 0 (inactive) | 0 (inactive) | 0 (inactive) | 0 (inactive) | 0 (inactive) | 0 (inactive) | 0 (inactive) | 0 (inactive) | 0 (inactive) | 0 (inactive) | 0 (inactive) | 0 (inactive) | 1 (active) | 0 (inactive) | 0 (inactive) | 3 µM | – | – | – |
| C=C1C/C(=C\C)C(=O)O[C@@H]2CCN3CC=C(COC(=O)[C@]1(C)O)[C@H]23 [Seneciphylline] | – | 0 (inactive) | 0 (inactive) | 0 (inactive) | 0 (inactive) | 0 (inactive) | 0 (inactive) | 0 (inactive) | 0 (inactive) | 1 (active) | 0 (inactive) | 0 (inactive) | 0 (inactive) | 0 (inactive) | 0 (inactive) | 0 (inactive) | – | – | – | – |
| CCC(=O)C(CC(C)N(C)C)(c1ccccc1)c1ccccc1 (configuration not stated) [methadone] | – | 0 (inactive) | 0 (inactive) | 0 (inactive) | – | 0 (inactive) | 0 (inactive) | 0 (inactive) | 0 (inactive) | – | 0 (inactive) | 0 (inactive) | 0 (inactive) | 0 (inactive) | – | 0 (inactive) | – | – | – | – |
| CCCN1C[C@H](CSC)C[C@@H]2c3cccc4[nH]cc(c34)C[C@H]21 [pergolide] | – | 0 (inactive) | 0 (inactive) | 0 (inactive) | 0 (inactive) | 0 (inactive) | 0 (inactive) | 0 (inactive) | 0 (inactive) | 0 (inactive) | 0 (inactive) | 0 (inactive) | 0 (inactive) | 1 (active) | 0 (inactive) | 0 (inactive) | 9 µM | – | – | – |
| C[C@@H]1C[C@@H]([C@H](O)CC2CC(=O)NC(=O)C2)C(=O)[C@@H](C)C1 [Cycloheximide] | ≤ 0.3 µM | – | 1 (active) | – | 1 (active) | – | 1 (active) | 1 (active) | 1 (active) | 1 (active) | 1 (active) | 1 (active) | 1 (active) | 1 (active) | 1 (active) | 1 (active) | ≤ 0.3 µM | ≤ 0.3 µM | ≤ 0.3 µM | ≤ 0.3 µM |
| CC[C@H]1CN2CCC1C[C@H]2[C@H](O)c1ccnc2ccc(OC)cc12 (some centres not stated) [Hydroquinine hydrobromide hydrate] | – | – | 0 (inactive) | – | 0 (inactive) | – | 0 (inactive) | 0 (inactive) | 0 (inactive) | 0 (inactive) | 0 (inactive) | 0 (inactive) | 0 (inactive) | 0 (inactive) | 1 (active) | 0 (inactive) | – | – | – | 9 µM |
| C[C@H]1C(=O)O[C@@H]2CCN3CC=C(COC(=O)[C@](C)(O)[C@]1(C)O)[C@H]23 [Monocrotaline] | – | 0 (inactive) | 0 (inactive) | 0 (inactive) | 0 (inactive) | 1 (active) | 0 (inactive) | 0 (inactive) | 0 (inactive) | 0 (inactive) | 0 (inactive) | 0 (inactive) | 0 (inactive) | 0 (inactive) | 0 (inactive) | 0 (inactive) | – | – | – | – |
| CN1[C@@H]2CC[C@H]1C[C@@H](OC(=O)[C@H](CO)c1ccccc1)C2 [Hyoscyamine (L)] | – | 0 (inactive) | 0 (inactive) | 0 (inactive) | – | 0 (inactive) | 0 (inactive) | 0 (inactive) | 0 (inactive) | – | 0 (inactive) | 0 (inactive) | 0 (inactive) | 0 (inactive) | – | 0 (inactive) | – | – | – | – |
